According to PubChem BioAssay AID485297 (National Center for Advancing Translational Sciences (NCATS), 2010):
Hit rate of the full screen: of about 320,000 compounds, about 9,100 (2.8%) were called active. Roughly 3% stayed inconclusive and do not appear here. What follows is part of a selection rich in actives, with near analogues and random picks from the rest. Values without a mark were called inactive. Calls come from the whole dose curve; as a rule, active = well fitted activation curve with a large enough effect; inconclusive = small, poorly fitted or top-dose-only effect; inactive = no such curve, though single readings can be large or run the other way.

assay: qHTS Assay for Rab9 Promoter Activators; details: Huh7 Rab9 promoter-luciferase reporter, luminescence, 24 h; series mostly up to 9.22 µM; activation, negative = inhibition: at the top concentration; note: nearly all actives have a fitted effect of over 60% in size; for activation, negative = inhibition: % of control where 0% means no effect
How it was run: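 Promoter activation is measured as luciferase luminescence in Huh7 cells stably transfected with a Rab9 promoter–luciferase construct, following 24 h compound exposure at 37 °C and 10 min reagent incubation at ambient temperature.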
Potency is the fitted concentration of half-maximal effect.

| Structure (SMILES) | activation, negative = inhibition | Potency |
| --- | --- | --- |
| O=C(NCc1ccccc1CN1CCCC1)c1cccc(S(=O)(=O)Nc2ccc(F)cc2)c1 | -1.74% | – |
| O=C(Nc1ccc(-c2csc(Nc3cccc(C(F)(F)F)c3)n2)cc1)c1cccc(C(F)(F)F)c1 | -13.6% | – |
| O=C(Nc1nc2ccccc2s1)c1ccc2c(c1)OCO2 | – | 0.316 µM (active) |
| O=c1oc(-c2ccco2)nc2sc3c(c12)CCCCC3 | – | 3.55 µM (active) |
| O=c1c(-c2ccccc2)coc2cc(O)ccc12 | – | 2.82 µM (active) |
| O=C(Nc1ccc2oc(-c3ccccc3F)nc2c1)c1ccco1 | – | 1 µM (active) |
| C/C(=N\Nc1ccc(S(N)(=O)=O)cc1[N+](=O)[O-])c1cccs1 | 8.35% | – |
| CCc1ccc(OCC(=O)OCC(=O)c2c(N)n(C)c(=O)n(C)c2=O)cc1 | -0.827% | – |
| O=S(=O)(c1ccc(SCc2ccc(Br)cc2)nc1)N1CCOCC1 | -2.87% | – |
| C=CCN1C(=O)C(Cc2cccc(Cl)c2)S/C1=N/N=C/c1ccco1 (stereo not given) | -2.42% | – |
| O=[N+]([O-])c1cc(S(=O)(=O)NCCc2ccccn2)ccc1Cl | 1.61% | – |
| CC1CC2C3CCC4=CC(=O)C=C[C@]4(C)[C@@]3(F)[C@@H](O)C[C@]2(C)[C@@]1(O)C(=O)CO (stereo not given in full) | 4.04% [at 46.1 µM] | – |
| Cc1ccsc1C(=O)NC1CCCCC1C (stereo not given) | -3.85% | – |
| CN(Cc1ccccn1)Cc1nc(-c2ccc(Cl)cc2)no1 | -0.951% | – |
| N#Cc1ccc(CN2CCN(CC(=O)Nc3ccccc3C(=O)NC3CC3)CC2)cc1 | -2.19% | – |
| O=C(COc1ccccc1Cl)N1N=C(c2cccs2)CC1c1ccco1 (stereo not given) | 0.112% | – |
| CCCC(=O)N1CCN(c2nnc(-c3ccc(C)cc3)c3ccccc23)CC1 | -1.39% | – |
| O=C(NCCOc1ccccc1Cl)C(=O)Nc1ccccc1 | 13% | – |
| S=c1[nH]nc(-c2cccnc2)n1/N=C/C(Cl)=C\c1ccccc1 | – | 3.16 µM (active) |
| CCN(C(=O)CSc1ncnc2c1cnn2-c1ccccc1)C1CCS(=O)(=O)C1 (stereo not given) | -1.86% | – |
| CCc1ccccc1OCC(=O)Nc1ccc(C)c(S(=O)(=O)N2CCCCCC2)c1 | 0.199% | – |
| O=C(Nc1ccncc1)c1ccc([N+](=O)[O-])cc1Cl | 1.06% [at 1.84 µM] | – |
| CCn1c(=O)c(=O)n(CC)c2cc(N3CCCCC3)c(NC(=O)c3ccc(Cl)cc3)cc21 | -3.75% | – |
| Cc1ccc(Nc2nc(N)nc(CSc3nnc(C)s3)n2)cc1 | – | 4.47 µM (active) |

| Structure (SMILES) | activation, negative = inhibition | Potency |
| --- | --- | --- |
| CCN1C(=S)N[C@@H](c2cccc(C(F)(F)F)c2)C(C(=O)OC)=C1C | -0.0689% | – |
| OC(c1nnc(-c2ccccc2)o1)c1cccs1 (stereo not given) | – | 4.47 µM (active) |
| Cc1ccc(-c2csc(NC3OC(=O)c4ccccc43)n2)cc1 (stereo not given) | -3.39% | – |
| CCOc1ccc(C(C)NC(=O)CN2C(=O)NC3(CCCCC3)C2=O)cc1OCC (stereo not given) | -4.04% | – |
| O=C(Nc1cccnc1Cl)c1cc(-c2ccccc2O)on1 | 14.7% | – |
| COc1ccc(OCc2cccc(C(=O)N3CCCC3)c2)cc1 | – | 0.398 µM (active) |
| O=C(c1cc(COc2cccc(C(F)(F)F)c2)on1)N1CCSCC1 | 1.38% | – |
| COc1ccc(/C(O)=C2/C(=O)C(=O)N(c3nc(C)c(C)s3)C2c2ccco2)cc1 (stereo not given) | 0.749% | – |
| CCn1nc(C(=O)OCC(=O)N2c3ccccc3CC2C)c2ccccc2c1=O (stereo not given) | 10.4% | – |
| Cn1c(N)c(C(=O)COC(=O)COc2ccc(Cl)cc2)c(=O)n(C)c1=O | -7.69% | – |
| CC(C)CC(=O)N/C(N)=N/c1nc2ccccc2s1 | – | 2.82 µM (active) |
| CCOc1ccc2nc(C(=O)N3CCCC(C)C3)sc2c1 (stereo not given) | – | 1.78 µM (active) |
| CCC(=O)Nc1ccc(-c2ccc(N3CCCCC3)nn2)cc1 | – | 1.58 µM (active) |
| O=C(Nc1cccc(-c2nc3ncccc3o2)c1)c1ccco1 | 2.52% | – |
| COc1ccc(-c2cn3ccsc3n2)cc1 | – | 0.708 µM (active) |
| Cc1cccc(S(=O)(=O)CC(=O)Nc2nc(-c3ccccc3)cs2)c1 | 7.63% | – |
| CCN1C(=O)C(=O)N(CC(=O)Nc2cc(C)ccc2C)C1=O | -3.55% | – |
| CCc1ccc(NC(=O)N2CCN(c3ccccc3)CC2)cc1 | 14.7% | – |
| Cn1cc([N+](=O)[O-])c(C(=O)Nc2cnn(Cc3ccc(F)cc3)c2)n1 | -0.795% | – |
| CCOC(=O)N1CCC(NC(=O)c2cnn3ccccc23)CC1 | 1.89% | – |
| CC(=O)Nc1ccc(-c2csc(NC=C3C(=O)OC(C)(C)OC3=O)n2)cc1 | 25.5% | – |
| CCOc1ccc(S(=O)(=O)NCCC(=O)NCC2CCCO2)cc1 (stereo not given) | -7.38% | – |
| O=C(CSc1nc2ccccc2c(=O)n1CCCO)NC1CC1 | 1.65% | – |
| Cc1noc(C)c1C(=O)NCC1COc2ccccc2O1 (stereo not given) | 14.7% | – |

| Structure (SMILES) | activation, negative = inhibition | Potency |
| --- | --- | --- |
| CCN(CC(=O)Nc1ccc(OC)cc1)C(=O)CSCc1ccc(C)cc1 | -5.85% | – |
| COC(=O)c1cc2c(ccn2C)n1C | -7.96% | – |
| Cc1ccc(C(=O)NNC2=Nc3cc([N+](=O)[O-])ccc3OC2)cc1 | 1.55% | – |
| O=C(C1CCC1)N1CCN(S(=O)(=O)c2ccc([N+](=O)[O-])cc2)CC1 | 11.4% | – |
| Cc1ccc(NS(=O)(=O)c2ccc3c(c2)CC(=O)N3)cc1Cl | -0.719% | – |
| CC(=O)Nc1ccc(C(=O)Nc2nc(-c3cc(C)n(Cc4ccccc4)c3C)cs2)cc1 | -1.86% | – |
| C/C(CC(=O)Nc1ccc(N(C)C)cc1)=N\NC(=O)c1ccccc1F | -1.52% | – |
| Cc1ccc(OCC(=O)Nc2ccc(-c3nnc(-c4ccco4)o3)cc2)cc1 | – | 2.82 µM (active) |
| COc1ccc(OCc2ccc(-c3nc4ccccc4c(=O)n3N)o2)cc1 | – | 1.26 µM (active) |
| COc1ccc2c(c1OC)C(=O)c1ccccc1C2=O | – | 3.98 µM (active) |
| N/C(=N\OC(=O)c1ccc2c(c1)OCO2)c1ccc(Br)cc1 | – | 3.98 µM (active) |
| Cc1ccn(CCC(=O)N2c3ccccc3CC2C)n1 (stereo not given) | -0.165% | – |
| COc1ccc(CCC(=O)N2CCN(S(=O)(=O)c3ccc(OC)cc3)CC2)cc1 | -3.76% | – |
| COc1ccc(C2=NOC(COC(=O)c3ccc4ccccc4n3)C2)cc1 (stereo not given) | -1.87% | – |
| CNS(=O)(=O)c1cccc(C(=O)OCC(=O)N2c3ccccc3NC(=O)C2(C)C)c1 | -3.9% | – |
| COc1ccc(C2(C)ON(c3ccccc3C(F)(F)F)C2=O)cc1 (stereo not given) | -2.59% | – |
| CCN(CC(=O)Nc1ccc(OC)cc1)C(=O)c1ccc(Cl)c(S(=O)(=O)N2CCCC2)c1 | -1.06% | – |
| CC(=O)Cn1ncc(N2CCOCC2)c(Br)c1=O | -3.1% | – |
| CCc1ccccc1NC(=O)CN(C)C(=O)c1cc(C2CC2)nn1-c1ccccc1 | -6.71% | – |
| Cc1nc2cc(-c3ccc(F)cc3)nn2c(N2CCOCC2)c1C | 3.71% | – |
| O=C(NCCCn1ccnc1)c1cc(-c2ccccc2)on1 | – | 3.98 µM (active) |
| O=C(c1ccc(Cl)nc1)N1CCN(S(=O)(=O)c2ccc3c(c2)OCCO3)CC1 | 1.05% | – |
